Growth data for 40 compounds are collected here from PubChem BioAssay (NCI).

Structures are written as SMILES. This is part of a sample that, as a whole, favours compounds with a hit. Of some 83,000 tested, about 20% had one in any assay.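 Step 1: grow cells in 96-well plates. Step 2: add test compound at a single concentration. Step 3: incubate 48 h. Step 4: record percent growth.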 Activity calls are given as the source filed them. Rule for the calls: active = growth percent below 10; inactive = the rest.

The assay relates to MDA-MB-468 breast. The experiment in a line: NCI-60 one-dose screen, 48 h (100 = growth as untreated, 0 = no growth, -100 = all killed). Conditions: 10 µM unless noted.
As to `C=CC(COC(c1ccccc1)(c1ccccc1)c1ccccc1)N(CC)CC` (stereo not given), the growth is 14.5% (inactive).

With `CCOc1ccc2nc(NC(=O)Nc3ccccc3C)sc2c1`, the growth is 20.4% (inactive).

On to `Cc1cccc2cc(/C=C/C(=O)/C=C/c3ccc(Cl)cc3)c(=O)[nH]c12`, for which the growth is 61.7% (inactive).

Regarding `N=C(c1ccccc1)N(Cc1ccccc1)Cc1ccccc1`, the growth is 98.2% (inactive).

For `CC(=O)CC(c1ccc([N+](=O)[O-])cc1)c1c(O)c2ccccc2oc1=O` (stereo not given), the growth was 104% (inactive).

For `OC1COC(OCc2ccccc2)C(O)C1O` (stereo not given), the growth was 94.8% (inactive).

For `CCOC(=O)c1nnn(-c2ccccc2)c1C1=CN(C)CCC1`, the growth was 120% (inactive).

Take `O=C1NC(=Nc2ccc(O)cc2)S/C1=C\c1cccc(Cl)c1`: the growth was 44.5% (inactive).

As to `COc1cccc(O)c1O`, the growth was 86.7% (inactive).

Take `COc1cc(C(C)(C)C)cc(OC)c1C(O)(c1c(OC)cc(C(C)(C)C)cc1OC)c1c(OC)cc(C(C)(C)C)cc1OC`: the growth is -88.3% (active).

Consider `Nc1c(Cl)cc2c(c1Br)C(=O)c1ccccc1C2=O`, for which the growth is 85.4% (inactive).

Regarding `COc1ccc(CCN2CCCn3c2nc2ccccc2c3=O)cc1`, the growth is -14% (active).

`Cn1cc(-c2csc(-c3cn(C(=O)OC(C)(C)C)c4ccccc34)n2)c2ccnc(Cl)c21`: the growth is 44.8% (inactive).

As for `CC[C@H](CC[C@@H](C)[C@H]1CC[C@H]2[C@@H]3CC=C4C[C@@H](OCCc5nn[nH]n5)CC[C@]4(C)[C@H]3CC[C@]12C)C(C)C`, the growth is 118% (inactive).

`CCCCCCCCCCCCCC`: the growth was 110% (inactive).

As to `COc1ccc(C2=NN(C(=O)c3cc(OC)c(OC)c(OC)c3)C(c3ccc(Cl)cc3)C2)cc1OC` (stereo not given), the growth is 9.76% (active).

`CC1(C)CC2=C3C=C[C@@H]4[C@@]5(C)CCC(=O)C(C)(C)[C@@H]5CC[C@@]4(C)[C@]3(C)CC[C@@]2(C(=O)O)C[C@H]1O`: the growth is 40.3% (inactive).

On to `CCCc1nn2c(CCC(=O)c3nc4ccc([N+](=O)[O-])cc4[nH]3)nnc2s1`, for which the growth was 114% (inactive).

Turning to `Cc1cc(CSc2ccccc2C(=O)N2CC=C(c3ccccc3)CC2)on1`, the growth is 94.2% (inactive).

In the case of `CSc1ccc2c3c(n(CCCn4ccnc4)c(=O)c2c1)-c1ccccc1C3=O`, the growth was 18.2% (inactive).

For the compound `COc1ccc(/C=C/C(=O)C(=O)/C=C/c2ccc(OC)c(OC)c2)cc1OC`, the growth was 20.1% (inactive).

Turning to `CN(C)c1ccc(/C=C/c2cc[n+](C)c(/C=C/c3ccc(N(C)C)cc3)c2)cc1`, the growth was -12.7% (active).

For `CC(=O)CC(=O)N(C)C`, the growth was 96.8% (inactive).

`Fc1ccc(C2CC(c3cccc(Nc4ccncc4)c3)=NN2c2ccc(Cl)cc2)cc1` (stereo not given): the growth was 63.6% (inactive).

On to `CC/C=C\C[C@H]1CC=C2C(=O)C=C[C@@H]2CC=CCCCC(=O)O[C@@H](CCCCC)CC=C2C(=O)C=C[C@@H]2CC=CCCCC(=O)O[C@@H](CCCCC)CC=C2C(=O)C=C[C@@H]2CC=CCCCC(=O)O[C@@H](CCCCC)CC=C2C(=O)C=C[C@@H]2CC=CCCCC(=O)O1`, for which the growth is 29.8% [7.9 µM] (inactive).

As for `O=c1[nH]c2ccccc2n1C1CCN(CCOc2ccccc2)CC1`, the growth was 78.9% (inactive).

As for `Cc1ccsc1/C=C/C1=NCCCN1C`, the growth was 92.4% (inactive).

Consider `O=C(/C=C\c1cc(Br)ccc1O)/C=C/c1cc(Br)ccc1O`, for which the growth was -65% (active).

For `O=C1c2cc3c(cc2-c2c1c1cc(Cl)c(Cl)cc1c(=O)n2C[C@H](O)CO)OCO3`, the growth was -54.1% (active).

Turning to `O=C(Cn1c(C(=O)c2ccccc2)nc2ccccc21)c1ccc(F)cc1`, the growth is 35.1% (inactive).

As for `O=NN(Cc1cccnc1)C(=O)NC1CCCCC1`, the growth is 104% (inactive).

With `COc1ccc(-c2nnc(COc3ccc(NC(=O)Nc4cccc(C(F)(F)F)c4)cc3F)o2)cc1`, the growth is 46.1% (inactive).

Regarding `COc1cc2nc(Nc3cccc(F)c3)nc(Nc3cc(C)[nH]n3)c2cc1OC`, the growth is -76.6% [20 µM] (active).

`O=S(=O)(NCC[C@@H]1C[C@H]1c1ccc2ccccc2c1)c1ccc(C(F)(F)F)cc1`: the growth is 72.3% (inactive).

Turning to `Cc1nn(-c2ccccc2)c2nc3nc4c(c(N)c3c(-c3ccc(Cl)cc3)c12)CCC4`, the growth was 99.3% (inactive).

As to `O=C(CI)OCC(COC(=O)CI)OC(=O)CI`, the growth was 51.6% (inactive).

For `Nc1nc(Nc2ccc(F)cc2)nn1C(=O)c1cc(Cl)ccc1Cl`, the growth is 60.6% (inactive).

In the case of `CC(C)=CCC/C(C)=C/CC/C(C)=C/CSC[C@H](NC(=O)CCCCCN1CCN(C)CC1)C(=O)NC1CCCCCC1`, the growth was 48.2% (inactive).

Turning to `CN1C/C=C\CCOc2cccc(c2)-c2ccnc(n2)Nc2cccc(c2)C1`, the growth is -58.2% (active).

For `COc1ccc(-c2cnnn2-c2cc(OC)c3c(c2)OCO3)cc1`, the growth was 40.9% (inactive).
